Compound activity as filed in PubChem BioAssay.
An excerpt weighted towards active compounds, which were near 2.7% of everything screened.
ATG4B inh: ATG4B (human) cysteine protease inhibition | ATG4B cleavage of LC3-PLA2, NBD-HPC fluorescence, 1 h | inhibition, % at 8.33 µM | AID 504462 | 340,000 tested, 0.51% active; in the data active = inhibition above about 40%
SKN-1 block: blocks SKN-1 activity in C. elegans | C. elegans VP596 Pgst-4::GFP/RFP ratio, acrylamide-induced, 24 h | inhibition, % at 21.8 µM | 360,000 tested, 0.49% active | AID 624304;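 active = interference check ratio from 0.5 to 1.5 plus GFP to RFP signal ratio inhibition reaching or exceeding a fixed threshold, cut at about 30% in these data, passing the limit was not always enough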
NRP1-CendR mod: NRP-1/CendR interaction modulation | O14786 | FAM-RPARPAR peptide binding to NRP-1, fluorescence polarization | inhibition, % at 25 µM | 360,000 tested, 0.85% active | AID 602438;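 active = inhibition or corrected inhibition above about 18%, plus a signal ratio from 0.5 to 1.5, limit read from the data, passing the limit was not always enough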
MPTP block: blocks calcium-induced mitochondrial swelling; 360,000 tested, 1.4% active; inhibition, % at 10 µM; isolated mouse mitochondria, Ca2+ swelling absorbance, 30 min;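 active = inhibition of 50% or more, scaled per plate between neutral and stimulator controls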;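 note: 0% = DMSO wells given calcium and 100% = 1 mM EGTA wells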
F508del corr: CFTR F508del correction in bronchial cells; activity (quench increase), % at 7.58 µM; 350,000 tested, 0.36% active; AID 720511; CFBE cells, YFP halide quenching; stimulated with forskolin plus potentiator P3; % fluorescence drop versus neutral controls;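 active = mean added fluorescence quench of at least 8% versus neutral control, with both replicates also reaching 8%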;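 note: cells transiently co-express mutant CFTR-F508del with the halide-sensitive YFP; corrector assay measuring rescue of mutant channel to the surface after 24 h compound exposure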
Active calls of the source: *; nt = not tested or not shown; ! = not active in a repeat.

SMILES	ATG4B inh	SKN-1 block	NRP1-CendR mod	MPTP block	F508del corr
Cn1c(O)c(/C=N/NC(=O)c2ccncc2)c(=O)[nH]c1=S	-12	42*	-66	-18	0
CCCNC(=O)N1[C@H]2CC[C@@H]1C(C(=O)OC)=C(c1ccc(OC(F)(F)F)cc1)C2	-5	13	29*	0	3
CC(=O)c1ccc2c(c1)C1C(Cl)C(Sc3ccccc3[N+](=O)[O-])CC1C(c1ccccc1)N2 (stereo not given)	0	-4	3	4	nt
COC1CC2C=C(C)C=CC=CC(=O)NC(c3ccccc3)CC=CCCC(O)CC(=O)C2=C1O (stereo not given)	nt	6	-64	-2	12*
CC(C)(C)n1nnnc1C(CCc1ccccc1)N1CCC2(CC1)C(=O)NCN2c1ccccc1 (stereo not given)	nt	0	9	3	1
O=C1NC(=O)C(=Cc2c(Cl)cccc2Cl)C(=O)N1	-1	-6	-8	2	8.7*
O=C(Cc1ccccn1)N1CC2(C1)[C@H](c1ccccc1)[C@@H](CO)N2Cc1ccccn1	nt	nt	nt	nt	2
Cc1ccc(-[n+]2c(Cc3nn(-c4ccccc4)c(C)[n+]3-c3ccc(C)cc3)nn(-c3ccccc3)c2C)cc1	nt	6	27*	0	1
C[C@@H]1CN([C@@H](C)CO)C(=O)c2c(c3ccccc3n2C)-c2ccccc2CO[C@H]1CN(C)C(=O)Oc1ccccc1	nt	nt	nt	nt	-1
Cn1cc(C(=O)OCC(=O)Nc2ccccc2Cl)c2ccccc21	-15	12	9	-1	3
COC(=O)[C@H]1[C@H](CO)[C@H]2Cn3c(ccc(-c4ccccc4)c3=O)[C@@H]1N2CC1CCCCC1	nt	nt	nt	nt	1
COC(=O)[C@@H]1[C@@H](CO)[C@@H]2Cn3c(cccc3=O)[C@H]1N2C(=O)C1CCCC1	nt	nt	nt	nt	2
Cc1cccc(S(=O)(=O)N2[C@@H]3Cn4c(ccc(-c5ccncc5)c4=O)[C@H]2[C@@H](C(=O)O)[C@@H]3CO)c1	nt	nt	nt	nt	2
CCN1C(=O)/C(=C/c2ccc3c(c2)CCN3CCCCl)C(=O)NC1=S	19	23	-67	11	nt
COC(=O)C1=C(c2ccc(S(C)(=O)=O)cc2)C[C@@H]2CC[C@H]1N2C	-13	-2	35*	0	2
CSCCC(c1nnnn1C1CCCC1)N1CCC2(CC1)C(=O)NCN2c1ccccc1 (stereo not given)	nt	13	21	0	0
CC(O)C1C=CC=CC(=O)OC2CC3OC4C5OC5(C)C(O)CC4(COC(=O)C(O)C(C)CCO1)C2(C)C31CO1 (stereo not given)	1	16	-1	-1	-7
O=C(Nc1ccc(OC(=O)N2CCCCC2)cc1)N1CCOCC1	-8	-14	-1	0	0
CCCCn1c(O)c(C(C)=NCCc2c[nH]c3ccccc23)c(=O)[nH]c1=O	-3	-3	-9	7	0
C=CC[N+]1(C)C2CCC1CC(O)C2 (stereo not given)	2	1	21*	0	-2
C=CCn1c(O)c(C(CC)=NCCC2=CCCCC2)c(=O)[nH]c1=O	7	7	30*	3	nt
O=C1C2CCN(CC2)C1Cc1ccc(OCCOc2ccccc2)cc1 (stereo not given)	3	8	28*	-1	nt
COc1cc2c(cc1OC)-c1c(OC)c(OC)cc3c1[C@H](C2)N(C)CC3	-12	7	29*	-2	1
CC12CCCCC1N(O)CN2O (stereo not given)	2	1	23*	2	nt
COC(=O)[C@H]1[C@H](CO)[C@H]2Cn3c(ccc(-c4cccc(OC)c4)c3=O)[C@@H]1N2C(=O)c1cnccn1	nt	nt	nt	nt	2
SMILES	ATG4B inh	SKN-1 block	NRP1-CendR mod	MPTP block	F508del corr
CCn1nc(-c2ccccc2)nc2c(=O)n(C)c(=O)nc1-2	80*	5	-1	3	nt
COC(=O)C1=C(c2cccc(C#N)c2)C[C@@H]2CC[C@H]1N2C(=O)NC(C)C	-4	11	22*	0	-1
CCOC(=O)[C@@H]1[C@@H]2NC(=O)N(C)[C@@]1(C)Oc1ccccc12	nt	nt	nt	nt	2
COC(=O)C1=C(c2ccc(-c3ccccc3)c(F)c2)C[C@@H]2CC[C@H]1N2C(=O)N1CCC(O)CC1	-22	7	1	0	3
O=C(O)[C@@H]1[C@@H](CO)[C@@H]2Cn3c(ccc(-c4ccccc4)c3=O)[C@H]1N2C(=O)C1CCCCC1	nt	nt	nt	nt	-2
COc1cc(C)c(CN2CCN(c3ccccc3)CC2)cc1C	-7	-8	36*	-1	nt
Cc1c(P(=S)(c2ccccc2)c2ccccc2)[n+]2ccccc2n1C	-2	-3	34*!	-1	1
O=C(Cc1ccccn1)N1CCCCN2[C@H](CO)[C@H](c3ccc(C#Cc4ccccc4)cc3)[C@H]2C1	nt	nt	nt	nt	-2
COc1ccc(/C=C2\C(=O)NC(=S)N(C)C2=O)cc1C	56*	-4	-203	-3	1
C[n+]1c2ccccc2nc2ccc(NCCO)cc21	9	87	14	18	-4
CN1CCN(c2ccc([N+](=O)[O-])c(Sc3ccccn3)c2)CC1	-11	-7	28*	-1	-5
O=C1NC(=S)N(c2ccc(Cl)cc2)C(=O)/C1=C/N1CCN(C(=O)c2ccco2)CC1	4	44*	-106	-4	nt
CC[C@H](C)/C=C(C)/C=C/C1=CC2=C(Cl)C(=O)[C@@](C)(OC(C)=O)C(=O)C2=CO1	67*	9	-19	1	nt
CN1C(=O)/C(=C/c2ccc(N3CCCCCC3)o2)C(=O)NC1=S	7	24	-113	2	nt
c1ccc2c(NC3=NCCS3)cccc2c1	-9	22	26*	0	nt
Cc1c(NP(=O)(C(C)(C)C)C(C)(C)C)c(=O)n(-c2ccccc2)n1C	-12	2	21*	0	-4
Cn1cc(C(=O)OCC(=O)Nc2ccccc2)c2ccccc21	-19	-1	21*	0	0
COCCO[C@H]1CC[C@@]2(C)C(=CCC3C2CC[C@@]2(C)C3CC[C@]2(C)O)C1 (stereo not given in full)	0	11	6	2	8.7*
Cc1ccc(C(=O)C2CN3CCC2CC3)cc1 (stereo not given)	1	23	26*	-5	nt
Cc1ccc(OC(=O)N(C)C[C@@H]2OCc3ccccc3-c3c(n(C)c4ccccc34)C(=O)N([C@@H](C)CO)C[C@H]2C)cc1	nt	nt	nt	nt	2
Cc1ccsc1/C=C1\C(=O)NC(=S)N(C)C1=O	5	40*	-13	9	-1
CCC(c1nnnn1C(C)(C)C)N1CCC2(CC1)C(=O)NCN2c1ccccc1 (stereo not given)	nt	10	30*	0	-1
CN1CCN(c2ccc([N+](=O)[O-])c3no[n+]([O-])c23)CC1	12	-14	146	15	18*
N#Cc1cccc(-c2ccc([C@@H]3[C@@H](CO)N4CCCCN(C(=O)Cc5ccccc5)C[C@@H]34)cc2)c1	nt	nt	nt	nt	-3
O=C(/C=C/c1c[nH]c2ccccc12)c1c(O)n(CCc2ccccc2)c(=O)[nH]c1=O	7	40*	133	-8	nt
